# Measured values published in the supplement of paper PMC3334620.
# Over roughly 33,000 sequences, “E-score (-0.5 to 0.5)” has its median near -0.016; the highest 2% begin near 0.31. For the sample, the highest values were picked, then their nearest neighbours and some sequences at random.
# Molecular target: Cst6 (UniProt P40535)
# Experiment: PBM E-score (8-mer binding enrichment) (E-score (-0.5 to 0.5)); higher = stronger / more preferred TF binding
# Settings: protein concentration: 200 nM; construct: GST-DNA-binding domain
# Protocol: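 Universal 'all 10-mer' protein binding microarrays (Agilent AMADID 015681) probed with GST-tagged S. cerevisiae TFs (full-length or DBD) made by in vitro transcription/translation (PURExpress), about 100-200 nM. Bound TF was detected with fluorescent anti-GST. Each ungapped 8-mer (which stands for itself and its reverse complement) is scored by the PBM enrichment score (E-score), a modified Wilcoxon-Mann-Whitney statistic from -0.5 to +0.5, computed with the Universal PBM Analysis Suite. Scale: above 0.35 generally sequence-specific binding.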
# Sequence of UniProt P40535 (P40535 whole entry): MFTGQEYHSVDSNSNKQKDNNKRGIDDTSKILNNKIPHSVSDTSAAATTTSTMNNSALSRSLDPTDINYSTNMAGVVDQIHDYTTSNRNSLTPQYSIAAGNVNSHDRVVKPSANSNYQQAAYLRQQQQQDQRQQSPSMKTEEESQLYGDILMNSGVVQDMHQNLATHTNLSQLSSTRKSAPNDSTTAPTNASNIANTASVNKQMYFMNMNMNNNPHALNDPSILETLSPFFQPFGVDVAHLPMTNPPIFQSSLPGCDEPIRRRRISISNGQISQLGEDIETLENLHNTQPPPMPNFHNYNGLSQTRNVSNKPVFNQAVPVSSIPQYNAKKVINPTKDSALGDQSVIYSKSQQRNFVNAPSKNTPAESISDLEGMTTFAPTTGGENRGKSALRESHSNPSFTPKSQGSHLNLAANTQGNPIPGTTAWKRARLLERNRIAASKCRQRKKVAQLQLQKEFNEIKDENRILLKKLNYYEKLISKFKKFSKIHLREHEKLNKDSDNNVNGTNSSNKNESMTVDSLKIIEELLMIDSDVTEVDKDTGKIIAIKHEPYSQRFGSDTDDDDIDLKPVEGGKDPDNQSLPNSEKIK
row,Sequence,PBM E-score
1,CCGAGGCG,0.0158
2,ATGAAATA,0.283
3,CTAGACTC,-0.329
4,AAGGGGCA,-0.178
5,CCACGTCG,-0.196
6,ATGAACTG,0.12
7,GGAGCAGA,-0.114
8,TAACATCA,0.399
9,ATCATGAC,0.446
10,CATATGAG,0.0643
11,GAGATTAC,0.312
12,AAGCGATG,-0.134
13,ACGTATGG,0.158
14,AATAATAT,0.305
15,GCGGCACA,0.176
16,AAGGAGAG,-0.258
17,AGGTCATA,0.168
18,AAGCGTCA,0.336
19,ATTACACG,0.205
20,CGAACGAG,-0.108
21,CTAATTAC,0.243
22,CTAGATTC,-0.0987
23,GCATTCGA,-0.00988
24,AAATAAAT,0.371

row,Sequence,PBM E-score
1,CGCGGCGC,0.372
2,GAAAGCGC,-0.00012
3,GATGACTA,0.171
4,GAGATGTA,0.0936
5,ATTCTTAC,0.315
6,ACTATTAC,0.201
7,ATGACTCA,0.309
8,AAGTGACT,0.024
9,ACCTTTTC,-0.133
10,CCATCATA,0.122
11,GTATAATA,0.288
12,ATACAGAC,0.128
13,CTTCGTAC,-0.193
14,GTAGGACA,-0.0243
15,CGCGCGAG,0.0316
16,CATGCGGA,-0.0527
17,GTTACGTA,0.46
18,AACCTTAG,-0.158
19,CTCCGCAC,-0.0765
20,CTCGCATC,0.00499
21,AGCATGCA,-0.103
22,AGCCGGGC,-0.185
23,CGGATGTA,-0.0158
24,GACCAAAC,0.0333

row,Sequence,PBM E-score
1,AATTACGA,0.286
2,CGGGGCTC,-0.307
3,GTATGTCA,0.422
4,AGTCACGC,-0.07
5,ATGCCGTA,0.372
6,AATGATCC,0.026
7,ATAAAAAA,0.234
8,AACGTCAA,0.401
9,GACATCCC,-0.0212
10,CGACGTAC,0.139
11,ACCTCCGT,-0.0629
12,ACGGCGTC,0.347
13,GTGCATCA,0.0738
14,GTAATTAC,0.287
15,AGGGCATA,0.0409
16,TTAAAAAA,0.306
17,AAATGAAA,0.322
18,GCAGGAGA,-0.202
19,GAACCGCC,-0.092
20,ATCTTTAC,0.162
21,CTCTTAAA,0.112
22,CATCCGCG,0.151
23,TGAAATCA,0.322
24,AATAGCCC,-0.132

row,Sequence,PBM E-score
1,AGGGGCCC,-0.101
2,CGACAAAA,0.163
3,AGACGTAG,-0.133
4,GCCGCGGC,0.31
5,GCCCAGGC,-0.318
6,AACTGAGC,-0.152
7,ATGACAGG,0.0675
8,AAGTAAAG,-0.172
9,GCCAACGC,-0.0319
10,CAAACCAG,-0.0964
11,AAATATCA,0.139
12,CTGACAGC,-0.148
13,GCTCGGCA,-0.0691
14,CACGCTGC,-0.246
15,CAATTAGG,0.0223
16,CAAGACCC,-0.197
17,AAACAAAA,0.219
18,ACGCCGCA,0.336
19,CCTTGACC,-0.19
20,ACTCGTCT,-0.018
21,ACGCCAAT,0.223
22,AGTAATTC,0.189
23,CCGTCGGA,-0.114
24,TAACCACA,0.0592
